Screening data as filed in PubChem.
SUMO Mot1 rescue – SUMOylation pathway inhibition by Mot1-301 growth rescue | growth rescue, % at 18.8 µM | 1% of 320,000 active | S. cerevisiae Mot1-301 growth rescue, ATP luminescence, 38.5C; percent above DMSO median, 100 means doubled;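 active = every valid replicate shows activation above 250% relative to neutral control wells; inactive = the rest, any valid replicate at or below 250%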;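 also: OY570 slx delta 5 strain wells were the positive control but not used for scaling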
Cardio protect – modulators protecting cardiomyocytes from myocardial damage; H9c2 cardiomyocytes, H2O2 injury protection, ATPLite, 2 h; protection from H2O2 cell death, % at 20 µM; 0.63% of 360,000 active;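 active = compounds giving at least 50% protection of heart cells from peroxide-induced death in the single-dose screen, raw or plate-pattern-corrected value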;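 also: 0% = DMSO wells with peroxide and 100% = DMSO wells without peroxide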
GRIN3A LBD mod – modulators (binders) of human NR3A ligand-binding domain. 2.5% of 340,000 active. NR3A LBD differential scanning fluorimetry, Tm shift; 0% = protein alone, 100% = glycine-bound protein. Tm shift relative to glycine control, % at 25 µM. AID 1259313;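 active = melting temperature shift of at least 10% of the positive control shift, at one fixed dose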
NTR1 ag – agonists of human neurotensin receptor NTR1; P30989; NTR1-U2OS beta-arrestin-GFP spot imaging, agonist mode; activation, % at 20 µM; 0.17% of 330,000 active;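 active = activation at or above 40% of the spot to cytoplasm intensity ratio, with at least 20 cells analyzed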;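 also: 0% = DMSO without peptide and 100% = 100 nM NTR1 peptide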
AI-2 QS modul – modulators of Vibrio harveyi AI-2 quorum sensing system; Vibrio harveyi JMH597 AI-2 luminescence/OD600 ratio, 9 h; active compounds read low; strain lacks LuxN and CqsS sensors; 0 = neutral-control median; activity change, % at 7.5 µM; 0.4% of 300,000 active; in the data active = activity change below about -75%, passing the limit was not always enough;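 also: luminescence divided by OD600 gain over 9 h not by final OD600 alone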
AHR activator – activates the human aryl hydrocarbon receptor | P35869 | AHR-responsive luciferase reporter cells, luminescence | activation, % at 5 µM | 2.5% of 320,000 active | AID 2796; in the data active = activation above about 47%;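 also: 0% = vehicle wells and 100% = reference agonist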
AHR act cf – confirmation of human aryl hydrocarbon receptor activators; shares compounds with AHR activator; 87% of 2,300 active; human cells, AHR-responsive luciferase reporter, luminescence; AID 2845; activation, % at 9 µM; in the data active = activation above about 49%;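 also: HepG2 hepatoma cells carrying a DRE-driven firefly luciferase reporter; 0% = vehicle wells and 100% = reference agonist wells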
PXR counter – activates human PXR in AHR activator counter-screen; 88% of 2,300 active; activation, % at 11.6 µM; shares compounds with AHR activator; cell-based PXR reporter, luciferase luminescence; in the data active = activation above about 11%;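 also: human hepatoma DPX-2 cells expressing full-length human PXR; 0% = DMSO and 100% = reference agonist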
Target sequence (O75469 whole entry, looked up): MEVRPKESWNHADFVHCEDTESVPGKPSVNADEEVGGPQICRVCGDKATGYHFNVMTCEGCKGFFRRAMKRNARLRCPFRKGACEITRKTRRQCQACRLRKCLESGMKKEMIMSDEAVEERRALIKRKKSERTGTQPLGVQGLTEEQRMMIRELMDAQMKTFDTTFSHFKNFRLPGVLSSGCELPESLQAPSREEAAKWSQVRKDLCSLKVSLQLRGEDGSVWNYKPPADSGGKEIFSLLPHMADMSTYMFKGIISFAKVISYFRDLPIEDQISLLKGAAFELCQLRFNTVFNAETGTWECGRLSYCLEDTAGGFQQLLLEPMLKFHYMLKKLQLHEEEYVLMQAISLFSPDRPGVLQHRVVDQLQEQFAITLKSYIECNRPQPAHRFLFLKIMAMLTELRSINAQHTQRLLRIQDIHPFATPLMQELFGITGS
* marks the source's active call; other numbers are inactive results; . = no result shown. Only some compounds are listed: those with a hit (about 6.2% of all), similar ones and a draw of the others.

SMILES	SUMO Mot1 rescue	Cardio protect	GRIN3A LBD mod	NTR1 ag	AI-2 QS modul	AHR activator	AHR act cf	PXR counter
Cc1noc(C)c1S(=O)(=O)N(C)C[C@H]1Oc2ccc(NC(=O)CCC(F)(F)F)cc2C(=O)N([C@H](C)CO)C[C@@H]1C	13	-7	0	-3	.	-1	.	.
O=C(NCC1CCCO1)C(=O)N/N=C/c1ccc(O)c(Cl)c1 (stereo not given)	-8	-2	0	1	10	3	.	.
CC(=O)Nc1ccc(OCC(O)CN2CCN(Cc3ccccc3)CC2)cc1 (stereo not given)	3	-2	0	0	26	-2	.	.
COc1ccc2[nH]c3c(N4CC(C)OC(C)C4)ncnc3c2c1 (stereo not given)	151	.	-2	-2	-4	126*	94*	22*
Cc1c(-c2ccn[nH]2)cc(NC(=O)c2ccc(Cl)cc2)c(=O)n1N	-14	-1	-4	-1	14	86*	105*	.
Cc1cc(/C=N/NC(=O)c2cccs2)c(C)n1-c1cnccn1	5	5	0	0	8	110*	118*	21*
CC(C)Sc1nnc(-c2c[nH]c3ccccc23)n1C	28	-16	1	-1	-1	7	.	.
COc1ccc2[nH]c3c(c2c1)CCN1C(=O)C(CC(=O)NCCC2=CCCCC2)C[C@H](C(=O)N2CCCCC2)[C@@]31C (stereo not given in full)	.	0	-1	3	.	.	.	.
Cc1cccc2sc(NNC(=O)C3COc4ccccc4O3)nc12 (stereo not given)	6	13	-6	4	14	95*	41	20*
O=C(c1ccccn1)N1N=C2/C(=C/c3ccc(F)cc3)CCCC2C1c1ccc(F)cc1 (stereo not given)	-11	-5	0	4	13	94*	95*	49*
NC(=O)c1c(NC(=O)c2ccc(F)cc2)sc2c1CCC2	-1	-10	-1	3	9	174*	100*	37*
Cc1nc(SCC(=O)Nc2nc3ccccc3s2)c(C#N)c(C)c1C	26	-8	0	0	4	-11	.	.
C=CCNC(=S)N/N=C/c1cn(C)c2ccccc12	13	0	3	2	22	95*	74*	167*
Cc1ccc(S(=O)(=O)N2CCOC2CNC(=O)C(=O)NCC(C)C)cc1 (stereo not given)	-18	-1	0	0	-5	0	.	.
Fc1ccc2nc(Nc3nc4cc5c(cc4s3)OCCO5)sc2c1	-7	-11	4	5	14	103*	52*	-6
Cc1ccc(C(=O)c2c3ccc(C(F)(F)F)cc3[n+]([O-])n2CCCN)cc1	-23	-4	1	1	1	27	.	.
CCOc1ccccc1NC(=O)c1ccc2nccnc2c1	-5	1	0	2	-1	83*	109*	.
Cn1c(=O)c([N+](=O)[O-])c(NCCc2ccccc2)c2ccccc21	-6	-4	-15	4	6	81*	89*	49*
Cc1ccc(C)n1-c1ccccc1N	-3	.	.	-1	4	2	.	.
CC(C)(C)NC(=S)N/N=C/c1c(Cl)cccc1Cl	1	-1	-1	4	7	103*	5	131*
Cc1cc(O)c(-c2cc(C(=O)Nc3sc4c(c3C(=O)NCc3ccco3)CCC4)[nH]n2)cc1C	191	0	7	3	15	4	.	.
O=C(Nc1nc2ccccc2[nH]1)c1ccccc1O	-1	-16	2	-2	22	26	.	.
Oc1c(-c2cc(-c3ccco3)[nH]n2)ccc2ccccc12	3	-2	21*	3	4	116*	149*	13*
CCCCC1=CC2=CC(=O)C(C)(OC(=O)CC)C(=O)C2=CN1Cc1ccccc1 (stereo not given)	190	4	-1	-1	10	0	.	.
COCCn1c(SCC(=O)Nc2cc(C)on2)nnc1-c1ccccc1	1	2	0	-1	29	-1	.	.
SMILES	SUMO Mot1 rescue	Cardio protect	GRIN3A LBD mod	NTR1 ag	AI-2 QS modul	AHR activator	AHR act cf	PXR counter
O=C(Nc1cc([N+](=O)[O-])ccc1Cl)c1ccc2c(c1)OCO2	1	-3	-2	2	20	106*	100*	23*
CC(C)NC(=O)C1(C)CCN1Cc1ccc(Cl)cc1 (stereo not given)	.	-2	.	.	.	.	.	.
COCCCNC(=O)Cn1cc(/C=C(\C#N)C(=O)NC2CC2)c2ccccc21	-14	-2	0	0	18	0	.	.
Cc1cccc(N2CC34C=CC(O3)C(C(=O)O)C4C2=O)c1 (stereo not given)	7	-1	-1	-2	25	2	.	.
CCCCNC(=S)N(C)/N=C/c1ccc2c(c1)OCO2	-12	-6	-1	1	15	159*	68*	26*
NC(=S)N/N=C/c1ccc(-c2ccc([N+](=O)[O-])cc2)o1	-12	5	2	2	16	92*	118*	14*
Nc1ccc(C(=O)NCCCSc2ccccc2)cc1[N+](=O)[O-]	-10	-9	1	0	8	0	.	.
Clc1ccc(-c2cn3cc(Br)ccc3n2)cc1Cl	3	-18	-26	2	50	90*	137*	16*
COc1ccc(C)cc1NC(=O)C(OC(=O)CNC(=O)c1ccc(Oc2ccccc2)cc1)c1ccccc1 (stereo not given)	2	-3	7	1	13	95*	71*	20*
Cc1c(Cc2ccc3c(c2)OCO3)sc(NC(=O)c2cccc3ccccc23)c1C(N)=O	-7	-15	0	8	19	103*	60*	58*
CCc1cccc(CC)c1NC(=O)CSc1nc2ccc(N3C(=O)C4C5C=CC(C5)C4C3=O)cc2s1 (stereo not given)	-4	-9	0	0	13	126*	53*	69*
CC(C)(C)[C@H]1COC(=O)[C@@H](Cc2ccc(F)cc2)CC/C=C/C[C@@H](CC(=O)N[C@@H](CO)Cc2ccccc2)C(=O)N1	4	7	2	8	.	1	.	.
COc1cc(NC(=O)c2ccc(C)cc2)c(OC)cc1NC(=O)CN1CCOCC1	4	0	-1	0	34	30	.	.
C#CCn1c(O)c(N=NC(=O)CNC(=O)/C=C/c2ccccc2)c2ccccc21	5	-2	0	7	34	91*	107*	52*
